# Results published in PubChem BioAssay (NCI).
# About 83,000 compounds went through this panel and 20% of them were active in at least one assay; those are over-represented in the sample as a whole.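 Testing used 96-well plates and a 48-hour single-concentration exposure. Example: -40 means 40% of the starting cells died.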 Unmarked numbers belong to inactive results. The source made the active and inactive calls. Rule for the calls: active = growth percent below 10; inactive = the rest.
# Test system: A549/ATCC NSCLC
# Assay: NCI-60 one-dose screen, 48 h (100 = growth as untreated, 0 = no growth, -100 = all killed)
# Settings: 10 µM unless noted
row,SMILES,growth
1,CCCC[C@H](NC(=O)[C@H]1CCCN1C)C(=O)N(C)[C@H](C[C@@H](OC(C)=O)c1nc(C(=O)N[C@@H](Cc2ccccc2)C[C@H](C)C(=O)OCC)cs1)C(C)C,8.16% (active)
2,COc1ccc2c(c1)c(-c1nc(-c3c[nH]c4ncccc34)cs1)cn2CCCCN1CCCCC1,-65.9% (active)
3,COC(=O)[C@H](Cc1ccccc1)NC(=O)c1csc([C@@H](C[C@H](C(C)C)N(C)C(=O)[C@@H](NC(=O)[C@H]2CCCN2C)C2CC2)OC(C)=O)n1,23.2%
4,C[C@]12CC[C@H]3[C@@H](CC[C@]4(O)C[C@@H](O[C@@H]5O[C@H](CO)[C@@H](O[C@@H]6OC[C@@H](O)[C@H](O)[C@H]6O)[C@H](O)[C@H]5O)CC[C@]34C=O)[C@@]1(O)CC[C@@H]2C1=CC(=O)OC1,-89.8% (active)
5,c1cc2c(c3c1CCNC3)OCO2,66%
6,Fc1ccc2c(c1)c(-c1nc(-c3c[nH]c4ncccc34)cs1)cn2CCCCN1CCCCC1,-87.7% (active)
7,O=C(Nc1ccncc1F)c1cn(CC2CC2)c2ccccc12,98.5%
8,COP(=S)(N1CC1)N1CC1,133%
9,C/C=C(\C)C(=O)O[C@@H]1C(O)[C@H]2OC(COC(=O)CCC(=O)CCCCCC[C@H](CCCCC)O[C@@H]3OC(C)[C@H](OC(C)=O)C(O)[C@H]3O2)[C@H]1OC(=O)/C=C/c1ccccc1 (stereo partly specified),20.2%
10,CCc1ccccc1[C@@H]1C[C@]2(C)CCO[C@@H]2OO1,96.8%
11,CC(=O)O[C@H](C[C@H](C(C)C)N(C)C(=O)[C@@H](NC(=O)[C@H]1CCCCN1C)C(C)(C)C)c1nc(C(=O)N[C@@H](Cc2ccccc2)C[C@H](C)C(=O)O)cs1,9.66% (active)
